According to PMC7862700, “An all-to-all approach to the identification of sequence-specific readers for epigenetic DNA modifications on cytosine”:

Columns and labels:
Test in all cases: DAPPL (digital affinity profiling via proximity ligation, sequencing); 10 mM Tris-HCl pH 7.5, 50 mM NaCl, 1 mM DTT, 4% glycerol, room temperature, 30 min; GST-TFs on glutathione beads, 16-mer random dsDNA library, 0.1% formaldehyde crosslink after washing; high values mean tight binding
FLI1 = target: T1, FLI1 (Homo sapiens, UniProt Q01543 1-452); conditions: protein: recombinant; tags: N-terminal GST; dsDNA, one strand shown
T1 sequence: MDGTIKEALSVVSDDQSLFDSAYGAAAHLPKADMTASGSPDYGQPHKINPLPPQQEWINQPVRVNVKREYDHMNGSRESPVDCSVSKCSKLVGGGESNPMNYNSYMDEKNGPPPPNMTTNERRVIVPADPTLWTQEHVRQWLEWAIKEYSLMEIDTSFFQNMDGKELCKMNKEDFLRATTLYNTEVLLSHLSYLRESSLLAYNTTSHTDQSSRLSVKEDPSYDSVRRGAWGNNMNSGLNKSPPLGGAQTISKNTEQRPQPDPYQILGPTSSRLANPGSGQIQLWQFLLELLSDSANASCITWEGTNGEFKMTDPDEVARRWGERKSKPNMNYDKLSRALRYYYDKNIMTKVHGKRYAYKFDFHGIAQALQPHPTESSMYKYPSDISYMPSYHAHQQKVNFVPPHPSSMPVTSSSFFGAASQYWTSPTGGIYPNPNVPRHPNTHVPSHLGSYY
How it was run: (§1)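 Binding signal is given per hexamer as its read frequency for a factor divided by its frequency in the tag-only sample. GST-fused human transcription factors were expressed in yeast, captured on glutathione beads, barcoded with DNA and pooled with that sample, then incubated with 200 nmole of a 16-mer random double-stranded DNA library in Tris/NaCl/DTT/glycerol buffer for 30 min at room temperature. The pools were then washed, crosslinked, proximity-ligated, amplified by PCR and sequenced on an Illumina NextSeq500.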

ELK1 = target: T2, ELK1 (Homo sapiens, UniProt P19419 1-428); conditions: protein: recombinant; tags: N-terminal GST; dsDNA, one strand shown
T2 sequence: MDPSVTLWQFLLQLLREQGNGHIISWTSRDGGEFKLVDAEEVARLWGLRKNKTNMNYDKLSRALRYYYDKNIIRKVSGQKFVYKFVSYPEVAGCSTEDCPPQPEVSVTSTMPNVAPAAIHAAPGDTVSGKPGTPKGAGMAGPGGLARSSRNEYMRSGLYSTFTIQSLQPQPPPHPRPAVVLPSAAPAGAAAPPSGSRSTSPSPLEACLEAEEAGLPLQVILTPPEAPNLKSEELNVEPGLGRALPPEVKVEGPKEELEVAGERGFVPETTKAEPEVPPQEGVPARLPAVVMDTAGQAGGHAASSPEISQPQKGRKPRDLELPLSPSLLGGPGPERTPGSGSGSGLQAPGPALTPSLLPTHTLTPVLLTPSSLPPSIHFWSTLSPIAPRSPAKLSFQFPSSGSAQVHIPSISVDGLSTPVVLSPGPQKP
How it was run: as §1

GABPA = target: T3, GABPA (Homo sapiens, UniProt Q06546 1-454); conditions: protein: recombinant; tags: N-terminal GST; dsDNA, one strand shown
T3 sequence: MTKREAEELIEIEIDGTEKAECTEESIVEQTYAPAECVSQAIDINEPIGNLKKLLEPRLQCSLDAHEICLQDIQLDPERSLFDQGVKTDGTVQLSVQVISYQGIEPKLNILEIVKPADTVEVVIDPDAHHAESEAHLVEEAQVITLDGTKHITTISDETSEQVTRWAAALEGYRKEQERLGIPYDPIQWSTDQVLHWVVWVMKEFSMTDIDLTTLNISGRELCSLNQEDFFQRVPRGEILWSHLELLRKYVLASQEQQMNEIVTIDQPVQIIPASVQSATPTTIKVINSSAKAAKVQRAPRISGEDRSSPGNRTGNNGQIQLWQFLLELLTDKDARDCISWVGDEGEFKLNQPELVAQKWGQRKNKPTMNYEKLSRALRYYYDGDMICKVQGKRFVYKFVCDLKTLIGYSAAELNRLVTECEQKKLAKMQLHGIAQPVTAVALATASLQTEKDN
How it was run: as §1

ERG = target: T4, ERG (Homo sapiens, UniProt P11308 1-479); conditions: protein: recombinant; tags: N-terminal GST; dsDNA, one strand shown
T4 sequence: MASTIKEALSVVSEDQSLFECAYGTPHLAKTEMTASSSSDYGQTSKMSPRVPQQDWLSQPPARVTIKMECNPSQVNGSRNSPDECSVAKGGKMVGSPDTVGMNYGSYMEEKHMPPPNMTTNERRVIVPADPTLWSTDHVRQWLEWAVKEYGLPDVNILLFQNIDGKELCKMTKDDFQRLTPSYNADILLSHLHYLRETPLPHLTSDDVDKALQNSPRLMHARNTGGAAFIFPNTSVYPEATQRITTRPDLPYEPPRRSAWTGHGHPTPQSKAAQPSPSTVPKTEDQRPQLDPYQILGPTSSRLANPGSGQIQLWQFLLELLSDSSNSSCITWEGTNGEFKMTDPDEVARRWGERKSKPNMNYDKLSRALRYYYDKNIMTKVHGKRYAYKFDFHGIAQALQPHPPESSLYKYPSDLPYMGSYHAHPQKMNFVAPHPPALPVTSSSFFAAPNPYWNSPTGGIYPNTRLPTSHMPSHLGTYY
How it was run: as §1

ELF1 = ELF1 (Homo sapiens, UniProt P32519 1-619); conditions: protein: recombinant; tags: N-terminal GST; dsDNA, one strand shown
Chain of ELF1 (P32519 whole entry): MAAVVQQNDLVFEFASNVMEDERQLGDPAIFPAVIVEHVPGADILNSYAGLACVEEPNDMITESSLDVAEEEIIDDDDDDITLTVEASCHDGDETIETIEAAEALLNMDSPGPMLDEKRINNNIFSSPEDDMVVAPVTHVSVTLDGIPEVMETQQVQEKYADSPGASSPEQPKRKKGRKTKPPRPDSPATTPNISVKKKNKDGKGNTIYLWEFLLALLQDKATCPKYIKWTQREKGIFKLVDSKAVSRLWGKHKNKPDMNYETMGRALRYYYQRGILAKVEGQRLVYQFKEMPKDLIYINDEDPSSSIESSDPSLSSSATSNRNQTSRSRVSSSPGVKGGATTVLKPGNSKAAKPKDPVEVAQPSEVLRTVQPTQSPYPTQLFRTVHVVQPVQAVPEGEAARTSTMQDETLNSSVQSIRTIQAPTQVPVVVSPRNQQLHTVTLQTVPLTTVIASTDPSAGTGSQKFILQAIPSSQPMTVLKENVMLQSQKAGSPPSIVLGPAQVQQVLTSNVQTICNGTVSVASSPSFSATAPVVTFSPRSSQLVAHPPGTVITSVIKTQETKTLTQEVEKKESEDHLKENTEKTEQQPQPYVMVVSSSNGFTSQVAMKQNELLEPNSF
How it was run: as §1

EHF = target: T5, EHF (Homo sapiens, UniProt Q9NZC4 1-300); conditions: protein: recombinant; tags: N-terminal GST; dsDNA, one strand shown
T5 sequence: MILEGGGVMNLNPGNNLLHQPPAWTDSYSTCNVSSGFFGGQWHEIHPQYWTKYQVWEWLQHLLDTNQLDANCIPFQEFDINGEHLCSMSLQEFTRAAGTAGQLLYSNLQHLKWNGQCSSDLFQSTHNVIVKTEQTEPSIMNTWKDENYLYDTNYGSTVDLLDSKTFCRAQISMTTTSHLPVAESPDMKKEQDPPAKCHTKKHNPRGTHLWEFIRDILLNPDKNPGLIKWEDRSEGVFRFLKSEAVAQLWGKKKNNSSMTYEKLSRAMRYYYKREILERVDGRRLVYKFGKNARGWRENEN
How it was run: as §1

SPI1 = SPI1 (Homo sapiens, UniProt P17947 1-270); conditions: protein: recombinant; tags: N-terminal GST; dsDNA, one strand shown
How it was run: as §1

SPIB = SPIB (Homo sapiens, UniProt Q01892 1-262); conditions: protein: recombinant; tags: N-terminal GST; dsDNA, one strand shown
Chain of SPIB (Q01892 whole entry): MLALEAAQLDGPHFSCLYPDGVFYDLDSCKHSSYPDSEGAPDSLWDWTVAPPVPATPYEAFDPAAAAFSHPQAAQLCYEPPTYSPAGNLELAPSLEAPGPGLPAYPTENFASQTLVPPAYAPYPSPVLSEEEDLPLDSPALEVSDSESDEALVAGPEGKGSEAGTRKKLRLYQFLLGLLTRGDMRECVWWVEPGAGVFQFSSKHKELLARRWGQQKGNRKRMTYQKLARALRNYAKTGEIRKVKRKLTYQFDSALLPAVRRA
How it was run: as §1

ELK3 = target: T6, ELK3 (Homo sapiens, UniProt P41970 1-407); conditions: protein: recombinant; tags: N-terminal GST; dsDNA, one strand shown
T6 sequence: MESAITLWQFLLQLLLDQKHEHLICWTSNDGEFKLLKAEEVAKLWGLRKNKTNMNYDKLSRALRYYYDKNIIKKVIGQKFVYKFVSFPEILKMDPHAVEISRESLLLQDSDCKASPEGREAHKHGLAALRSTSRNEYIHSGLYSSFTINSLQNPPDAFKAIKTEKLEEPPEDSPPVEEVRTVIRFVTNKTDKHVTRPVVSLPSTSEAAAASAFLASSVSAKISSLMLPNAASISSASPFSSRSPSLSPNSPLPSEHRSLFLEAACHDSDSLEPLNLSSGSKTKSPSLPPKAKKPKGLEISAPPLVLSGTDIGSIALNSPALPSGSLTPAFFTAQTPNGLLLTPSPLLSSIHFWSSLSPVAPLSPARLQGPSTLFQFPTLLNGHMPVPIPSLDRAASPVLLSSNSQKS
How it was run: as §1

FEV = target: T7, FEV (Homo sapiens, UniProt Q99581 1-238); conditions: protein: recombinant; tags: N-terminal GST; dsDNA, one strand shown
T7 sequence: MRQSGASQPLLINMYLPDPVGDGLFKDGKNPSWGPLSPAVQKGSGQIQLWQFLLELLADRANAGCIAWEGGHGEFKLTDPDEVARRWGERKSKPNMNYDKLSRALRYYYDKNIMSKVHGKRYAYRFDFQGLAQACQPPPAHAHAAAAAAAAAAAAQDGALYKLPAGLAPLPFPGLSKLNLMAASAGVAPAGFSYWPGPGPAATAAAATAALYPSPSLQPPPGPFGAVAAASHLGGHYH
How it was run: as §1

ETV5 = ETV5 (Homo sapiens, UniProt P41161 1-510); conditions: protein: recombinant; tags: N-terminal GST; dsDNA, one strand shown
Chain of ETV5 (P41161 whole entry): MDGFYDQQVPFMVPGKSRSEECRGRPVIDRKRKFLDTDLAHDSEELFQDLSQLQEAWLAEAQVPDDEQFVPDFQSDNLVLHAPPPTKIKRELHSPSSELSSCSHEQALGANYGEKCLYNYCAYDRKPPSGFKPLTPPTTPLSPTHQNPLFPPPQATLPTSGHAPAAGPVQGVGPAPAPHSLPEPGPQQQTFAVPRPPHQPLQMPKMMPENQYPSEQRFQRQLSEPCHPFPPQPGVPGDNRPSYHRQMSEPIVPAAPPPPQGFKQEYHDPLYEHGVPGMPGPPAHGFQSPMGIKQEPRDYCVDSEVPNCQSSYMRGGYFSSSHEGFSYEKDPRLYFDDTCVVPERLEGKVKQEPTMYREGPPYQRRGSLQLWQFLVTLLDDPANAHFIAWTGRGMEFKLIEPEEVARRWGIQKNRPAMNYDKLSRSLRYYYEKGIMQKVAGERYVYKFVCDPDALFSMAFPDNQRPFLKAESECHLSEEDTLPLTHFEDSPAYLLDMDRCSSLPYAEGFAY
How it was run: as §1

HSF1 = HSF1 (Homo sapiens, UniProt Q00613 1-529); conditions: protein: recombinant; tags: N-terminal GST; chain copies: 3; dsDNA, one strand shown
Chain of HSF1 (Q00613 whole entry): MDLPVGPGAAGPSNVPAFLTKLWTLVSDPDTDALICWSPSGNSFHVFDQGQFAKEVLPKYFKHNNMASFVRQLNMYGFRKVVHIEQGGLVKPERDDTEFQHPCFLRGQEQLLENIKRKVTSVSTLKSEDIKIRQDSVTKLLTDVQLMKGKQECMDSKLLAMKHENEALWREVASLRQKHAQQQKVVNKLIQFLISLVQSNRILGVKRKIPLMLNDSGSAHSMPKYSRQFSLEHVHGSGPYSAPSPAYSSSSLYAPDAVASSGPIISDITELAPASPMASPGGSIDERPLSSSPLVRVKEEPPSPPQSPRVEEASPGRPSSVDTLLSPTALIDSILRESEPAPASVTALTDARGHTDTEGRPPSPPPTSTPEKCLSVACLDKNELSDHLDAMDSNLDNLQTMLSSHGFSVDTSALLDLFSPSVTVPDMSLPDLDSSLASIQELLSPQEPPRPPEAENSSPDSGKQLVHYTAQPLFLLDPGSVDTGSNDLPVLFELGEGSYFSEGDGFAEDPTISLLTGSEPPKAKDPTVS
How it was run: as §1

SPIC = target: T8, SPIC (Homo sapiens, UniProt Q8N5J4 1-248); conditions: protein: recombinant; tags: N-terminal GST; dsDNA, one strand shown
T8 sequence: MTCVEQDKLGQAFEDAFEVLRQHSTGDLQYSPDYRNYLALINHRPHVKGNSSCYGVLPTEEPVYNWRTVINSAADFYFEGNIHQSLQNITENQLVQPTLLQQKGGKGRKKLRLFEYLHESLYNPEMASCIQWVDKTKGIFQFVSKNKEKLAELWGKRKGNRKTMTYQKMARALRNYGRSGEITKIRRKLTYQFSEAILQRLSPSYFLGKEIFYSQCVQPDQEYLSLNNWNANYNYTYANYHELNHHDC
How it was run: as §1

ELF4 = ELF4 (Homo sapiens, UniProt Q99607 1-663); conditions: protein: recombinant; tags: N-terminal GST; dsDNA, one strand shown
Chain of ELF4 (Q99607 whole entry): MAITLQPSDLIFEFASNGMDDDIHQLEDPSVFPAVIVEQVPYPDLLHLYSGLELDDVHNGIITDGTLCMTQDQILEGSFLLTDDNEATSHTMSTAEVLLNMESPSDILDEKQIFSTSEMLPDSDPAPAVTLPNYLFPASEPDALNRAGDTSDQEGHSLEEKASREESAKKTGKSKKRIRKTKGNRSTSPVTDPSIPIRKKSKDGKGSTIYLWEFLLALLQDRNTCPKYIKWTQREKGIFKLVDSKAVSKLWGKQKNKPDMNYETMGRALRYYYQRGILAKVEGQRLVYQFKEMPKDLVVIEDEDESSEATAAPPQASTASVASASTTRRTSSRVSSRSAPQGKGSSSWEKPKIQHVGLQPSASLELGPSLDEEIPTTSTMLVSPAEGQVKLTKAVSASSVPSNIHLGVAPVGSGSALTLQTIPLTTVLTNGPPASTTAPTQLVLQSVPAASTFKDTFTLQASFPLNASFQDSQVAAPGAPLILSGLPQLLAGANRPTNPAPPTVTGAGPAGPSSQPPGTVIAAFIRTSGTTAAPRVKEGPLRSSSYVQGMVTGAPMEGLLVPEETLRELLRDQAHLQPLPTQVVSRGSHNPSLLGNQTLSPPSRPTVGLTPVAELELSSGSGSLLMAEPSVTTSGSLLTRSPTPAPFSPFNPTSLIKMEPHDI
How it was run: as §1

ELK4 = target: T9, ELK4 (Homo sapiens, UniProt P28324-2 1-405); conditions: protein: recombinant; tags: N-terminal GST; dsDNA, one strand shown
T9 sequence: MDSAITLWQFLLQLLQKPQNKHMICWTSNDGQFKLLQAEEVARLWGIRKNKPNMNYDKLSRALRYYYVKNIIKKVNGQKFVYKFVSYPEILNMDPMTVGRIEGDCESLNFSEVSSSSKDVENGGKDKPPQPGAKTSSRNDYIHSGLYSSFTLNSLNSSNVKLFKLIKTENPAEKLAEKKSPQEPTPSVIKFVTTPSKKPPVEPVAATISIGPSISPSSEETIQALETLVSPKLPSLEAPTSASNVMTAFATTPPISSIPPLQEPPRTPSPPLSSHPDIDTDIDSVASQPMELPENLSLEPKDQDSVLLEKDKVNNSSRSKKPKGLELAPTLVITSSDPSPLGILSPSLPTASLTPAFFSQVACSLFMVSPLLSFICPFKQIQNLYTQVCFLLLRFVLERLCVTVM
How it was run: as §1

ETV2 = target: T10, ETV2 (Homo sapiens, UniProt O00321 1-342); conditions: protein: recombinant; tags: N-terminal GST; dsDNA, one strand shown
T10 sequence: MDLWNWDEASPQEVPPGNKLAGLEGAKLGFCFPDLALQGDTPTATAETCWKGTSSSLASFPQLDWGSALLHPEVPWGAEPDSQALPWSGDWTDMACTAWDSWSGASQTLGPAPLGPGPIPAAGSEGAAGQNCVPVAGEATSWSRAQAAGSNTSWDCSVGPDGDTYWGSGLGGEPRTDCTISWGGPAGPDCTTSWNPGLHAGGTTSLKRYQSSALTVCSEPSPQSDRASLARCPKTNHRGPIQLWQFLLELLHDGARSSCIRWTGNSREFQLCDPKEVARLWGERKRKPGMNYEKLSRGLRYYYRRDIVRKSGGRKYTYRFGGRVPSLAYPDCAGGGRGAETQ
How it was run: as §1

ELF3 = target: T11, ELF3 (Homo sapiens, UniProt P78545 1-371); conditions: protein: recombinant; tags: N-terminal GST; dsDNA, one strand shown
T11 sequence: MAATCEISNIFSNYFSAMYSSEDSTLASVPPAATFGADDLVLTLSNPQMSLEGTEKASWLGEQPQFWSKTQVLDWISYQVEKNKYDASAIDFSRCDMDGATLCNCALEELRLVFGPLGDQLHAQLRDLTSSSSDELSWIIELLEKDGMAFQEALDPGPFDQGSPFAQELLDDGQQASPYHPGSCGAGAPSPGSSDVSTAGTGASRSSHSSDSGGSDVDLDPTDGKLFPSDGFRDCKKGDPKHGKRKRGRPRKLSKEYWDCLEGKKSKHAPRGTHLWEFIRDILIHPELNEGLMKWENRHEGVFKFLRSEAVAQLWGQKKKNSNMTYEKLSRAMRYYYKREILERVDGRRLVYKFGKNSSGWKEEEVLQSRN
How it was run: as §1

CRX = CRX (Homo sapiens, UniProt O43186 1-299); conditions: protein: recombinant; tags: N-terminal GST; dsDNA, one strand shown
Chain of CRX (O43186 whole entry): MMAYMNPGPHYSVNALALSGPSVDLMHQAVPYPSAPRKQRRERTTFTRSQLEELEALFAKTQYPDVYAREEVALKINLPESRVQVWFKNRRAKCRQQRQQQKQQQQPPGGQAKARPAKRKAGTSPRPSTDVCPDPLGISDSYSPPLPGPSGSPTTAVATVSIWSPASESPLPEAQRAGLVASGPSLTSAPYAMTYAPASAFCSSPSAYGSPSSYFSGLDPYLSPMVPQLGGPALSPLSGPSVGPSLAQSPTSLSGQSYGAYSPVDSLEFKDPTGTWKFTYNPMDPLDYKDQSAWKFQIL
How it was run: as §1

ETV1 = ETV1 (Homo sapiens, UniProt P50549 1-477); conditions: protein: recombinant; tags: N-terminal GST; dsDNA, one strand shown
Chain of ETV1 (P50549 whole entry): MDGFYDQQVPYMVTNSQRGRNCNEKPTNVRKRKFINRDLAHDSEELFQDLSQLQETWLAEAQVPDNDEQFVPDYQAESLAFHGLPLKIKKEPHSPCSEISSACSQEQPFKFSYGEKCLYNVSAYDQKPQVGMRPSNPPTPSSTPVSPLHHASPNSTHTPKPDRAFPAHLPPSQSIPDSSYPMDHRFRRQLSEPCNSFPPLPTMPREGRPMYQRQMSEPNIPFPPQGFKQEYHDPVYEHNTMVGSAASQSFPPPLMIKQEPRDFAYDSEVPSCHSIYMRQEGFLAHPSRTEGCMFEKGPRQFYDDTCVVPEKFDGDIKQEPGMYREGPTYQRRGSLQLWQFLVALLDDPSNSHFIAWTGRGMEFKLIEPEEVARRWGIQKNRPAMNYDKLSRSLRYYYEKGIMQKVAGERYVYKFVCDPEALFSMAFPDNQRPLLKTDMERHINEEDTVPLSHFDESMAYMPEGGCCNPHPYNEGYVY
How it was run: as §1

In the case of AAGCCT, the binding signal (FLI1) is reported as 1.21 fold enrichment (6-mer frequency, TF over GST control), the binding signal (ELK1) is reported as 1.22 fold enrichment (6-mer frequency, TF over GST control) and the binding signal (GABPA) is reported as 1.24 fold enrichment (6-mer frequency, TF over GST control). For the same sequence, the binding signal (ERG) was 1.21 fold enrichment (6-mer frequency, TF over GST control), the binding signal (ELF1) was 1.25 fold enrichment (6-mer frequency, TF over GST control) and the binding signal (EHF) was 1.16 fold enrichment (6-mer frequency, TF over GST control). The binding signal (SPI1) was 1.14 fold enrichment (6-mer frequency, TF over GST control), the binding signal (SPIB) was 1.22 fold enrichment (6-mer frequency, TF over GST control) and the binding signal (ELK3) was 1.25 fold enrichment (6-mer frequency, TF over GST control). The binding signal (FEV) was 1.2 fold enrichment (6-mer frequency, TF over GST control), the binding signal (ETV5) was 1.21 fold enrichment (6-mer frequency, TF over GST control) and the binding signal (HSF1) was 1.5 fold enrichment (6-mer frequency, TF over GST control). For the same sequence, the binding signal (SPIC) was 1.26 fold enrichment (6-mer frequency, TF over GST control), the binding signal (ELF4) was 1.24 fold enrichment (6-mer frequency, TF over GST control) and the binding signal (ELK4) was 1.14 fold enrichment (6-mer frequency, TF over GST control). For the same sequence, the binding signal (ETV2) was 1.19 fold enrichment (6-mer frequency, TF over GST control), the binding signal (ELF3) was 1.18 fold enrichment (6-mer frequency, TF over GST control) and the binding signal (CRX) was 1.97 fold enrichment (6-mer frequency, TF over GST control). The binding signal (ETV1) was 1.18 fold enrichment (6-mer frequency, TF over GST control).
